Test results taken from PubChem BioAssay (NCI).
This is part of a sample that, as a whole, favours compounds with a hit. Of some 79,000 tested, about 15% had one in any assay. A number with no mark means an inactive call. Activity calls are given as the source filed them. Cut-off read from the data, not from the text of the source: active = growth inhibition above about 70%; inactive = the rest.

What was measured:
[1] = NCI Yeast Anticancer Drug Screen. Data for the rad50 strain (AID 155);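 note: 0% = growth of vehicle-only cultures of the same strain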; conditions: S. cerevisiae rad50 strain growth inhibition, hits give high values
Summary of the method: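 DNA repair mutant yeast, compound exposure, growth read-out; inhibition is taken relative to vehicle.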

[2] = NCI Yeast Anticancer Drug Screen. Data for the mec2-1 strain (AID 157); conditions: S. cerevisiae mec2-1 strain, hits give high values
Summary of the method: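 Cells of the genetically defined mec2-1 yeast strain are incubated with test compound. Inhibition of growth is calculated against vehicle-treated controls.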

[3] = NCI Yeast Anticancer Drug Screen. Data for the sgs1 mgt1 strain (AID 161);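 note: 0% = growth of cultures given vehicle only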; conditions: S. cerevisiae sgs1 mgt1 strain, hits give high values
Summary of the method: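 Genetically altered yeast, compound exposure, growth inhibition relative to vehicle.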

[4] = NCI Yeast Anticancer Drug Screen. Data for the cln2 rad14 strain (AID 165);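 note: 0% = growth equal to vehicle treated cultures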; conditions: S. cerevisiae cln2 rad14 strain, hits give high values
Summary of the method: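 The screen exposed genetically defined yeast (cln2 rad14) to test compounds and scored growth inhibition relative to vehicle-treated controls.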

[5] = NCI Yeast Anticancer Drug Screen. Data for the bub3 strain (AID 167); conditions: S. cerevisiae bub3 mutant strain, hits give high values
Summary of the method: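 In this screen, a yeast mutant lacking normal mitotic checkpoint function is challenged with compound. Relative growth versus vehicle gives the inhibition value.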

[6] = NCI Yeast Anticancer Drug Screen. Data for the mlh1 rad18 strain (AID 175); conditions: S. cerevisiae mlh1 rad18 strain growth inhibition, hits give high values
Summary of the method: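 Compound-treated yeast growth, normalised to vehicle controls. Strain bears defined DNA repair mutations.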

[7] = at 5.0 µM (retest, dose inferred, filed as 0.5)
[8] = at 50.0 µM (retest, dose inferred, filed as 5.0)

Structure (SMILES)	growth inhibition [1, 7]	growth inhibition [1, 8]	growth inhibition ([1]; at 50.0 µM)	growth inhibition [2, 7]	growth inhibition [2, 8]	growth inhibition ([2]; at 50.0 µM)	growth inhibition [3, 7]	growth inhibition [3, 8]	growth inhibition ([3]; at 50.0 µM)	growth inhibition [4, 7]	growth inhibition [4, 8]	growth inhibition ([4]; at 50.0 µM)	growth inhibition [5, 7]	growth inhibition [5, 8]	growth inhibition ([5]; at 50.0 µM)	growth inhibition [6, 7]	growth inhibition [6, 8]	growth inhibition ([6]; at 50.0 µM)
CCCCOS(=O)(=O)c1ccccc1	7%	-25%	-6%	10%	1%	-2.6%	0%	1%	8.95%	5%	0%	-23.1%	-23%	-6%	0.8%	3%	1%	14.2%
O=C(c1ccccc1)c1ccc(O)c2ncccc12	23%	99% (active)	98.6% (active)	-11%	99% (active)	97.8% (active)	10%	99% (active)	99% (active)	-8%	99% (active)	98% (active)	5%	99% (active)	98.5% (active)	17%	98% (active)	98.3% (active)
S=C(SSC(=S)N1CCOCC1)N1CCOCC1	97% (active)	99% (active)	99.3% (active)	99% (active)	100% (active)	99.6% (active)	99% (active)	99% (active)	99.2% (active)	61%	99% (active)	99% (active)	98% (active)	99% (active)	99.5% (active)	98% (active)	99% (active)	99.5% (active)
COc1cc(/C=C2\SC(=S)N(/C=C/c3nc4ccccc4[nH]c3=O)C2=O)cc(OC)c1OC	-9%	57%	8.55%	-10%	45%	14.7%	-3%	24%	63.1%	-29%	58%	34.5%	-8%	44%	-4.8%	3%	42%	55.1%
Oc1c(Cl)cc(Cl)cc1C(c1cc(Cl)cc(Cl)c1O)C(Cl)(Cl)Cl	-2%	99% (active)	99% (active)	0%	100% (active)	99.5% (active)	-4%	99% (active)	99.5% (active)	-2%	97% (active)	98.7% (active)	-2%	99% (active)	99.2% (active)	0%	99% (active)	99.2% (active)
CCCCCCCCCCCCNCCCc1ccccc1	99% (active)	98% (active)	98.1% (active)	100% (active)	99% (active)	99.2% (active)	100% (active)	99% (active)	98.5% (active)	99% (active)	97% (active)	98.8% (active)	99% (active)	99% (active)	98% (active)	99% (active)	99% (active)	98.5% (active)
O=C1C(=O)c2cccnc2-c2ncccc21	93% (active)	98% (active)	90.8% (active)	95% (active)	98% (active)	93.6% (active)	95% (active)	99% (active)	93.2% (active)	73% (active)	96% (active)	91% (active)	96% (active)	98% (active)	92.2% (active)	94% (active)	98% (active)	91.5% (active)
CC1OC(OC2C(OC3CCC4(C)C(CCC5(C)C4CC=C4C6CC(C)(C)CCC6(C(=O)O)CCC45C)C3(C)CO)OCC(O)C2O)C(O)C(O)C1O (stereo not given)	94% (active)	99% (active)	89.5% (active)	87% (active)	100% (active)	89.8% (active)	95% (active)	99% (active)	90.3% (active)	89% (active)	98% (active)	88.5% (active)	97% (active)	99% (active)	87.7% (active)	93% (active)	98% (active)	88.2% (active)
S=C1SCN(Cc2cccs2)CN1Cc1cccs1	58%	95% (active)	71.2% (active)	42%	96% (active)	71.5% (active)	55%	99% (active)	77.7% (active)	23%	73% (active)	30.4%	37%	91% (active)	80.7% (active)	63%	96% (active)	74.7% (active)
Nc1nc(-c2ccccc2)nc(N)c1N=O	50%	99% (active)	87.4% (active)	63%	98% (active)	89.5% (active)	50%	99% (active)	91.5% (active)	52%	100% (active)	77% (active)	82% (active)	97% (active)	89.2% (active)	49%	67%	88.5% (active)
